# Key:
# [1] = target: Tyrosine-protein kinase SYK (Homo sapiens) (UniProt P43405); settings: at 10 µM
# [2] = target: T1, Mitogen-activated protein kinase kinase kinase 7 (Homo sapiens) (UniProt O43318); settings: at 1 µM
# T1 sequence (whole entry): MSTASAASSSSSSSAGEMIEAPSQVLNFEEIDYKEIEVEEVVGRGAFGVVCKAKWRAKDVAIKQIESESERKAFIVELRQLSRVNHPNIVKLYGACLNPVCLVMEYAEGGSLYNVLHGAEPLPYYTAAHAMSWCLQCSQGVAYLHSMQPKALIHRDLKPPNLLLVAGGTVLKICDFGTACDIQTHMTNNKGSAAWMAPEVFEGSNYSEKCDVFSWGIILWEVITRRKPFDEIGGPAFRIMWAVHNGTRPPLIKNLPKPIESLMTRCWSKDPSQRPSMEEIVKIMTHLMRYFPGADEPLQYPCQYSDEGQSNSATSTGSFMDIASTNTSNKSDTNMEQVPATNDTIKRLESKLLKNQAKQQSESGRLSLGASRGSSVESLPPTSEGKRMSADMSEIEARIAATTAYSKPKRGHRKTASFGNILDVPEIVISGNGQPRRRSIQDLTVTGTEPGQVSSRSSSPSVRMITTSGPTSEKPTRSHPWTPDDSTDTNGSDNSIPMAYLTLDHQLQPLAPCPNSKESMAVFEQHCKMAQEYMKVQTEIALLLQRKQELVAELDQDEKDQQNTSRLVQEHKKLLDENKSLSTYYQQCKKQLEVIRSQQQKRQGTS
# [3] = target: T1, Mitogen-activated protein kinase kinase kinase 7 (Homo sapiens); settings: at 10 µM
# [4] = target: T2, Serine/threonine-protein kinase TAO1 (Homo sapiens) (UniProt Q7L7X3); settings: at 10 µM
# T2 sequence (whole entry): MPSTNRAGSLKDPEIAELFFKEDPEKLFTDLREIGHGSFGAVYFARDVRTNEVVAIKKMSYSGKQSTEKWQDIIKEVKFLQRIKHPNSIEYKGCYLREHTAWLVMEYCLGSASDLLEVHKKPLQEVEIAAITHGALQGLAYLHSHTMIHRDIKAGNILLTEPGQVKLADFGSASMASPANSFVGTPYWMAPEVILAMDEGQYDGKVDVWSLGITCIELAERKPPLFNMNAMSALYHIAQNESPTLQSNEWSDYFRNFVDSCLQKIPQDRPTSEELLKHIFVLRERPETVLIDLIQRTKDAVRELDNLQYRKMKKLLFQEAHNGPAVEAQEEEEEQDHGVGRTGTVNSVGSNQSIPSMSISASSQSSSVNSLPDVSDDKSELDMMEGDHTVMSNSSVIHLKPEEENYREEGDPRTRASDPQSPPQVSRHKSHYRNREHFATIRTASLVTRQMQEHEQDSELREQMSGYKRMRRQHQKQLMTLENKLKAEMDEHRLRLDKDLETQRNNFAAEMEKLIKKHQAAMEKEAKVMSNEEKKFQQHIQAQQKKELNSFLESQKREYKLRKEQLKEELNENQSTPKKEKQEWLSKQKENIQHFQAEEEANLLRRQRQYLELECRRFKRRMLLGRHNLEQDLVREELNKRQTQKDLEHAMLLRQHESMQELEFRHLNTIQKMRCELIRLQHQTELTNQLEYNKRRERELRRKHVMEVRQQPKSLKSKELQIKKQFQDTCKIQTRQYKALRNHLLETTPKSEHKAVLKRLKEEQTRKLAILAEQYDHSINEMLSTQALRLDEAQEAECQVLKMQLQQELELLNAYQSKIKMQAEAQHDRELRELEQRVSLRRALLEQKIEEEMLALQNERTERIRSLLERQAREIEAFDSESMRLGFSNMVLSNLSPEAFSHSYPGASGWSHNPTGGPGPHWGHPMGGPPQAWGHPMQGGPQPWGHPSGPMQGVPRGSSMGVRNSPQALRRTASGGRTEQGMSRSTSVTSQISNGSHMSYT
# [5] = target: T3, Serine/threonine-protein kinase TAO2 (Homo sapiens) (UniProt Q9UL54); settings: at 1 µM
# T3 sequence (whole entry): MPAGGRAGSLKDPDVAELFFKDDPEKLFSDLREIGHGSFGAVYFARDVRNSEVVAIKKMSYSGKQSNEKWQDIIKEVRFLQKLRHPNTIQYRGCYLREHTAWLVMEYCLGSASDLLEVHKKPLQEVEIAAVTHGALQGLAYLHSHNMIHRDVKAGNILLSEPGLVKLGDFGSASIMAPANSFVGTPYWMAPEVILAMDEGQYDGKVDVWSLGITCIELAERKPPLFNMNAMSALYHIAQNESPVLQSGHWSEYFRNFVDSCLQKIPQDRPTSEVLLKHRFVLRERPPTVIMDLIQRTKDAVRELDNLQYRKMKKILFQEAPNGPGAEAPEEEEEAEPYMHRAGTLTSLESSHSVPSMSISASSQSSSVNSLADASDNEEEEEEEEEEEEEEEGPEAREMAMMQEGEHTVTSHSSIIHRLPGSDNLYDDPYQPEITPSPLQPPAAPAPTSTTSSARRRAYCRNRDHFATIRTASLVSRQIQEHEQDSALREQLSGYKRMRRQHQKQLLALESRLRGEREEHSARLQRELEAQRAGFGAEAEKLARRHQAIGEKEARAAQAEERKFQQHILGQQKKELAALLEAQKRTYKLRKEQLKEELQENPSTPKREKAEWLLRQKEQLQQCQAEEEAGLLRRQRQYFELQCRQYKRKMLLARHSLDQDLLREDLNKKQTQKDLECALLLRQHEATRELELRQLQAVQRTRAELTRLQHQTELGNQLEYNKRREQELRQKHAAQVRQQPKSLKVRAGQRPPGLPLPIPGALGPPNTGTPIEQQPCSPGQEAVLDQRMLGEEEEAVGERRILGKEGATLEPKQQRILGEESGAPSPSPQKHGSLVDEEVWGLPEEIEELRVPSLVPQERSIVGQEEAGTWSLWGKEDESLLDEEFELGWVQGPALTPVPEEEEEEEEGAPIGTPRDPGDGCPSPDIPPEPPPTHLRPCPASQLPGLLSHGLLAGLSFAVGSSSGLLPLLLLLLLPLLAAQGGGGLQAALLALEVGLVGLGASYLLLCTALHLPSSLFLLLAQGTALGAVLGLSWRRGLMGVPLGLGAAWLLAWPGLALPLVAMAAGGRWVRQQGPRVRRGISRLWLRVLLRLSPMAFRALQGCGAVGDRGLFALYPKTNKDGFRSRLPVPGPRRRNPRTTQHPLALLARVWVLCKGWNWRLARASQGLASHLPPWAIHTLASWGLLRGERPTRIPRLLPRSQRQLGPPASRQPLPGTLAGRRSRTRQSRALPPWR
# [6] = target: T3, Serine/threonine-protein kinase TAO2 (Homo sapiens); settings: at 10 µM
# [7] = target: T4, Serine/threonine-protein kinase TAO3 (Homo sapiens) (UniProt Q9H2K8); settings: at 1 µM
# T4 sequence (whole entry): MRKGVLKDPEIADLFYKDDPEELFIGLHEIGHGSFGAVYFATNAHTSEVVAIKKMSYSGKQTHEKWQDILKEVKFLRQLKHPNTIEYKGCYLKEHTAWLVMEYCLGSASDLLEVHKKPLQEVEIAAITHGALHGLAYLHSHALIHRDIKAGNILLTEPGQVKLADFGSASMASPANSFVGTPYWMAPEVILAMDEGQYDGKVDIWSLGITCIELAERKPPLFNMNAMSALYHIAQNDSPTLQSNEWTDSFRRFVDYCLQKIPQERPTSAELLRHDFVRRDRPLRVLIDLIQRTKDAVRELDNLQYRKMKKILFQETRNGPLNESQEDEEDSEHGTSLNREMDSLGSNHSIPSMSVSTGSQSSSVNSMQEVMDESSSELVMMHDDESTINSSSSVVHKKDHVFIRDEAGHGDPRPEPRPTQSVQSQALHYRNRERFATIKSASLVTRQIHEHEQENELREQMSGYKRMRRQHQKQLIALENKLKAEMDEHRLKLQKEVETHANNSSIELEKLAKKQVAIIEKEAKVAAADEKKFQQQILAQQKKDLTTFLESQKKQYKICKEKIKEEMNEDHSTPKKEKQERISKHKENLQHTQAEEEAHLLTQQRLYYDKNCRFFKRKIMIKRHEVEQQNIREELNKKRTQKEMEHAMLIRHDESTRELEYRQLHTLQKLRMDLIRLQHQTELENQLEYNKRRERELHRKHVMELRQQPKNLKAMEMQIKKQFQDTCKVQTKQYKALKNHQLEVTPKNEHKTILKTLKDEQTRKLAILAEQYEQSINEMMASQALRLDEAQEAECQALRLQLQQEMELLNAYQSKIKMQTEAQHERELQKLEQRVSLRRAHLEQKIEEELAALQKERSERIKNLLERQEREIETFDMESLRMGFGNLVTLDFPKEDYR
# [8] = target: T4, Serine/threonine-protein kinase TAO3 (Homo sapiens); settings: at 10 µM
structure (smiles),measurement,setting,value
CN(C)CCCn1cc(C2=C(c3c[nH]c4ccccc34)C(=O)NC2=O)c2ccccc21,residual activity,[1],57%
same,residual activity,[2],103%
same,residual activity,[3],64%
same,residual activity,[4],53%
same,residual activity,[5],101%
same,residual activity,[6],49%
same,residual activity,[7],88%
same,residual activity,[8],27%
